From PubChem BioAssay (NCI)
This is part of a sample that, as a whole, favours compounds with a hit. Of some 79,000 tested, about 15% had one in any assay. Unmarked numbers belong to inactive results. Active and inactive are the calls of the source. No stated cut-off is given here; in the data, active means growth inhibition above about 70%; inactive means the rest.

Key:
[1] = NCI Yeast Anticancer Drug Screen. Data for the rad52 strain (AID 147);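 further: 0% = growth of vehicle-treated control cultures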; conditions: S. cerevisiae rad52 mutant growth inhibition, hits give high values
Method in brief: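 The repair-mutant yeast strain was incubated with compounds, then growth was read and inhibition derived relative to vehicle.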

[2] = NCI Yeast Anticancer Drug Screen. Data for the wt1 strain (AID 149);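 further: 0% = growth of vehicle-treated wt1 cultures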; conditions: S. cerevisiae wt1 strain (SPY 50644) growth inhibition, hits give high values
Method in brief: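 Measured: growth of wt1 yeast under compound versus vehicle treatment, reported as inhibition.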

[3] = NCI Yeast Anticancer Drug Screen. Data for the rad50EPP+ strain (AID 151);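 further: 0% = growth of vehicle-treated control cultures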; conditions: S. cerevisiae rad50 mutant strain, hits give high values
Method in brief: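 Vehicle-normalised growth inhibition; rad50EPP+ yeast strain, altered in DNA damage repair, compound-treated.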

[4] = NCI Yeast Anticancer Drug Screen. Data for the mgt1 strain (AID 153); conditions: S. cerevisiae mgt1 mutant growth inhibition, hits give high values
Method in brief: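 Vehicle-normalized growth inhibition is determined in mgt1 yeast, a strain selected for a defined alteration in DNA repair or cell cycle control.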

[5] = NCI Yeast Anticancer Drug Screen. Data for the rad50 strain (AID 155);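 further: 0% = growth of vehicle-only cultures of the same strain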; conditions: S. cerevisiae rad50 strain growth inhibition, hits give high values
Method in brief: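 Growth of the mutant yeast was measured after compound exposure and referenced to vehicle-treated cultures.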

[6] = NCI Yeast Anticancer Drug Screen. Data for the mec2-1 strain (AID 157); conditions: S. cerevisiae mec2-1 strain, hits give high values
Method in brief: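 Mutant yeast (mec2-1) grown with compound; growth inhibition relative to vehicle control reported.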

[7] = NCI Yeast Anticancer Drug Screen. Data for the sgs1 mgt1 strain (AID 161);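 further: 0% = growth of cultures given vehicle only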; conditions: S. cerevisiae sgs1 mgt1 strain, hits give high values
Method in brief: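 Percent growth inhibition was derived by comparing compound-exposed mutant yeast with vehicle-exposed cultures. The strain carries alterations in DNA damage repair.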

[8] = NCI Yeast Anticancer Drug Screen. Data for the CLN2oe strain (AID 163);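 further: 0% = growth of vehicle-only control cultures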; conditions: S. cerevisiae CLN2oe strain, hits give high values
Method in brief: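 Compounds are applied to yeast harbouring a defined cell-cycle control change; reduced growth compared with vehicle-treated controls gives the value.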

[9] = NCI Yeast Anticancer Drug Screen. Data for the cln2 rad14 strain (AID 165);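 further: 0% = growth equal to vehicle treated cultures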; conditions: S. cerevisiae cln2 rad14 strain, hits give high values
Method in brief: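 Readout is yeast growth inhibition versus vehicle-treated controls, using a strain with cln2 and rad14 alterations exposed to compound.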

[10] = NCI Yeast Anticancer Drug Screen. Data for the bub3 strain (AID 167); conditions: S. cerevisiae bub3 mutant strain, hits give high values
Method in brief: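 Whole-cell yeast assay. The mutant strain was incubated with compounds, and growth inhibition was determined by comparison with vehicle-treated cells.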

[11] = NCI Yeast Anticancer Drug Screen. Data for the wt2 strain (AID 169);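 further: 0% = growth of vehicle-treated yeast cultures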; conditions: S. cerevisiae wt2 strain growth inhibition, hits give high values
Method in brief: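 Against vehicle-treated controls, the growth of yeast exposed to each compound was compared, and the inhibition was recorded.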

[12] = NCI Yeast Anticancer Drug Screen. Data for the mlh1 strain (AID 171);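 further: 0% = growth of vehicle-treated control cultures of the same strain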; conditions: S. cerevisiae mlh1 strain growth inhibition, hits give high values
Method in brief: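 Measured: yeast growth. Reference: vehicle-treated controls. Organism: strain with a defined alteration affecting DNA damage repair or cell cycle control, treated with compound.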

[13] = NCI Yeast Anticancer Drug Screen. Data for the sgs1 strain (AID 173);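 further: 0% = growth of vehicle-only control cultures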; conditions: S. cerevisiae sgs1 mutant, hits give high values
Method in brief: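 Each compound was added to cultures of the altered yeast strain. Growth was recorded, and inhibition was derived by comparison with vehicle controls.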

[14] = NCI Yeast Anticancer Drug Screen. Data for the mlh1 rad18 strain (AID 175); conditions: S. cerevisiae mlh1 rad18 strain growth inhibition, hits give high values
Method in brief: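 Genetically defined yeast (DNA repair-deficient) exposed to compounds; growth inhibition determined relative to vehicle.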

[15] = NCI Yeast Anticancer Drug Screen. Data for the rad18 strain (AID 177); conditions: S. cerevisiae rad18 mutant growth inhibition, hits give high values
Method in brief: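 Vehicle-treated cultures served as the baseline for scoring compound-induced growth inhibition in DNA-repair-mutant yeast.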

[16] = NCI Yeast Anticancer Drug Screen. Data for the rad14 strain (AID 159);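 further: 0% = growth of vehicle-treated control cultures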; conditions: S. cerevisiae rad14 strain growth inhibition, hits give high values
Method in brief: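 Here, inhibition of yeast growth was measured after compound exposure, using a strain with a genetic defect in DNA damage repair and vehicle-treated cultures as the reference.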

[17] = at 5.0 µM (retest, dose inferred, filed as 0.5)
[18] = at 50.0 µM (retest, dose inferred, filed as 5.0)

Cn1c(-c2ccc(/C=N\N3CCN(/N=C/c4ccc(-c5c[n+]6ccsc6n5C)cc4)CC3)cc2)c[n+]2ccsc12
growth inhibition ([1]; at 1.2 µM): 14% | growth inhibition ([1]; at 3.7 µM): 19% | growth inhibition ([1]; at 11.0 µM): 20% | growth inhibition ([1]; at 33.0 µM): 16% | growth inhibition ([1]; at 100.0 µM): 75% (active) | growth inhibition ([2]; at 1.2 µM): 5% | growth inhibition ([2]; at 3.7 µM): 18% | growth inhibition ([2]; at 11.0 µM): 14% | growth inhibition ([2]; at 33.0 µM): 17% | growth inhibition ([2]; at 100.0 µM): 71% (active) | growth inhibition ([3]; at 1.2 µM): 30% | growth inhibition ([3]; at 3.7 µM): 51% | growth inhibition ([3]; at 11.0 µM): 49% | growth inhibition ([3]; at 33.0 µM): 59% | growth inhibition ([3]; at 100.0 µM): 78% (active) | growth inhibition ([4]; at 1.2 µM): 17% | growth inhibition ([4]; at 3.7 µM): 27% | growth inhibition ([4]; at 11.0 µM): 25% | growth inhibition ([4]; at 33.0 µM): 25% | growth inhibition ([4]; at 100.0 µM): 69% | growth inhibition ([5]; at 1.2 µM): 21% | growth inhibition ([5]; at 3.7 µM): 33% | growth inhibition [5, 17]: 12% | growth inhibition ([5]; at 11.0 µM): 21% | growth inhibition ([5]; at 33.0 µM): 11% | growth inhibition [5, 18]: 29% | growth inhibition ([5]; at 50.0 µM): 18% | growth inhibition ([5]; at 100.0 µM): 76% (active) | growth inhibition ([6]; at 1.2 µM): 50% | growth inhibition ([6]; at 3.7 µM): 51% | growth inhibition [6, 17]: 14% | growth inhibition ([6]; at 11.0 µM): 57% | growth inhibition ([6]; at 33.0 µM): 41% | growth inhibition [6, 18]: 53% | growth inhibition ([6]; at 50.0 µM): 30.4% | growth inhibition ([6]; at 100.0 µM): 82% (active) | growth inhibition [7, 17]: 18% | growth inhibition [7, 18]: 58% | growth inhibition ([7]; at 50.0 µM): 25.1% | growth inhibition ([8]; at 1.2 µM): 40% | growth inhibition ([8]; at 3.7 µM): 48% | growth inhibition ([8]; at 11.0 µM): 49% | growth inhibition ([8]; at 33.0 µM): 52% | growth inhibition ([8]; at 100.0 µM): 76% (active) | growth inhibition [9, 17]: 18% | growth inhibition [9, 18]: 18% | growth inhibition ([9]; at 50.0 µM): 70.5% (active) | growth inhibition ([10]; at 1.2 µM): 17% | growth inhibition ([10]; at 3.7 µM): 26% | growth inhibition [10, 17]: 17% | growth inhibition ([10]; at 11.0 µM): 25% | growth inhibition ([10]; at 33.0 µM): 40% | growth inhibition [10, 18]: 35% | growth inhibition ([10]; at 50.0 µM): 16.4% | growth inhibition ([10]; at 100.0 µM): 78% (active) | growth inhibition ([11]; at 1.2 µM): -43% | growth inhibition ([11]; at 3.7 µM): -40% | growth inhibition ([11]; at 11.0 µM): -31% | growth inhibition ([11]; at 33.0 µM): 0% | growth inhibition ([11]; at 100.0 µM): 90% (active) | growth inhibition ([12]; at 1.2 µM): 33% | growth inhibition ([12]; at 3.7 µM): 32% | growth inhibition ([12]; at 11.0 µM): 19% | growth inhibition ([12]; at 33.0 µM): 47% | growth inhibition ([12]; at 100.0 µM): 74% (active) | growth inhibition ([13]; at 1.2 µM): 29% | growth inhibition ([13]; at 3.7 µM): 32% | growth inhibition ([13]; at 11.0 µM): 32% | growth inhibition ([13]; at 33.0 µM): 46% | growth inhibition ([13]; at 100.0 µM): 88% (active) | growth inhibition [14, 17]: 34% | growth inhibition [14, 18]: 73% (active) | growth inhibition ([14]; at 50.0 µM): -10.8% | growth inhibition ([15]; at 1.2 µM): 19% | growth inhibition ([15]; at 3.7 µM): 34% | growth inhibition ([15]; at 11.0 µM): 24% | growth inhibition ([15]; at 33.0 µM): 62% | growth inhibition ([15]; at 100.0 µM): 89% (active)

Cc1cccc2c(Cl)c3cccc(C)c3nc12
growth inhibition ([1]; at 1.2 µM): 1% | growth inhibition ([1]; at 3.7 µM): -1% | growth inhibition ([1]; at 11.0 µM): 8% | growth inhibition ([1]; at 33.0 µM): 42% | growth inhibition ([1]; at 100.0 µM): 65% | growth inhibition ([2]; at 1.2 µM): -2% | growth inhibition ([2]; at 3.7 µM): -3% | growth inhibition ([2]; at 11.0 µM): -1% | growth inhibition ([2]; at 33.0 µM): -1% | growth inhibition ([2]; at 100.0 µM): 2% | growth inhibition ([3]; at 1.2 µM): 2% | growth inhibition ([3]; at 3.7 µM): 5% | growth inhibition ([3]; at 11.0 µM): 26% | growth inhibition ([3]; at 33.0 µM): 64% | growth inhibition ([3]; at 100.0 µM): 61% | growth inhibition ([4]; at 1.2 µM): -4% | growth inhibition ([4]; at 3.7 µM): 1% | growth inhibition ([4]; at 11.0 µM): -7% | growth inhibition ([4]; at 33.0 µM): 0% | growth inhibition ([4]; at 100.0 µM): -10% | growth inhibition ([5]; at 1.2 µM): 1% | growth inhibition ([5]; at 3.7 µM): 10% | growth inhibition [5, 17]: 13% | growth inhibition ([5]; at 11.0 µM): 21% | growth inhibition ([5]; at 33.0 µM): 44% | growth inhibition [5, 18]: 75% (active) | growth inhibition ([5]; at 50.0 µM): 75% (active) | growth inhibition ([5]; at 100.0 µM): 62% | growth inhibition ([6]; at 1.2 µM): -10% | growth inhibition ([6]; at 3.7 µM): -13% | growth inhibition [6, 17]: 7% | growth inhibition ([6]; at 11.0 µM): -10% | growth inhibition ([6]; at 33.0 µM): 1% | growth inhibition [6, 18]: 25% | growth inhibition ([6]; at 50.0 µM): -15.9% | growth inhibition ([6]; at 100.0 µM): 6% | growth inhibition ([16]; at 1.2 µM): -2% | growth inhibition ([16]; at 3.7 µM): 11% | growth inhibition ([16]; at 11.0 µM): 4% | growth inhibition ([16]; at 33.0 µM): 13% | growth inhibition ([16]; at 100.0 µM): 12% | growth inhibition [9, 17]: -33% | growth inhibition [9, 18]: 10% | growth inhibition ([9]; at 50.0 µM): 1.65% | growth inhibition ([10]; at 1.2 µM): -8% | growth inhibition ([10]; at 3.7 µM): 6% | growth inhibition [10, 17]: 0% | growth inhibition ([10]; at 11.0 µM): 2% | growth inhibition ([10]; at 33.0 µM): 1% | growth inhibition [10, 18]: 18% | growth inhibition ([10]; at 50.0 µM): -28.9% | growth inhibition ([10]; at 100.0 µM): -17% | growth inhibition ([11]; at 1.2 µM): -4% | growth inhibition ([11]; at 3.7 µM): -3% | growth inhibition ([11]; at 11.0 µM): -2% | growth inhibition ([11]; at 33.0 µM): 3% | growth inhibition ([11]; at 100.0 µM): 5% | growth inhibition ([12]; at 1.2 µM): -3% | growth inhibition ([12]; at 3.7 µM): -2% | growth inhibition ([12]; at 11.0 µM): 3% | growth inhibition ([12]; at 33.0 µM): 12% | growth inhibition ([12]; at 100.0 µM): 12% | growth inhibition ([13]; at 1.2 µM): -3% | growth inhibition ([13]; at 3.7 µM): -5% | growth inhibition ([13]; at 11.0 µM): -4% | growth inhibition ([13]; at 33.0 µM): 2% | growth inhibition ([13]; at 100.0 µM): 2% | growth inhibition [14, 17]: -16% | growth inhibition [14, 18]: 49% | growth inhibition ([14]; at 50.0 µM): 10.1% | growth inhibition ([15]; at 1.2 µM): -3% | growth inhibition ([15]; at 3.7 µM): -3% | growth inhibition ([15]; at 11.0 µM): -1% | growth inhibition ([15]; at 33.0 µM): 6% | growth inhibition ([15]; at 100.0 µM): 14%
